Here are results for six compounds from PubChem BioAssay.

Assay [1] is described as follows: yeast 75Q aggregation reduction – 75Q-TubU reporter (AID 1593). As to conditions: Yeast 75Q polyglutamine aggregation reporter.
Assay [2] is described as follows: restoration of touch response, mutant HTT neurons – whole organism, C. elegans mechanosensory neurons, N-terminal huntingtin (AID 1599). The note with it: C. elegans polyQ-huntingtin mechanosensory neurons, stronger effect = higher value.
Assay [3] in a line: blockers of cytochrome c efflux from mitochondria – biochemical, purified mitochondria (AID 1603).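 Also: mouse liver mitochondria challenged with calcium chloride; signal normalized to the plate average as 100%.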 As to conditions: stronger effect = lower value.
Assay [4] can be described thus: polyglutamine aggregate formation blockers (AID 1604). As to conditions: polyglutamine-induced protein aggregation inhibition assay; stronger effect = higher value; tested at 2.5 µM.
Assay [5] in a line: glutamate transport activators, MN-1 cells, MN-1 cell line (AID 1612).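 Also: tested at 1 µM final; 0% = mean of DMSO vehicle wells on each plate; positive means more glutamate uptake than control and negative means less.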 As to conditions: MN-1 motor neuron cells, stronger effect = higher value.
Assay [6] is described as follows: 75Q-TubH aggregate inhibition, S. cerevisiae, yeast (AID 1616). As to conditions: S. cerevisiae 75Q-TubH polyglutamine aggregation suppression; stronger effect = higher value.
The nature of assay [7]: P. berghei load reduction in hepatocytes – cell-based, HepG2, luciferase luminescence, HepG2 viability, primary screen (AID 624349; in the data active = parasite load remaining mostly below about 12%, no sharp cut-off; inactive = mostly above about 10%;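 also: 100% = mean of DMSO negative control wells on the same plate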). As to conditions: P. berghei liver stage in HepG2, luciferase luminescence, concentration not given here; parasite load remaining: stronger effect = lower value; viability: measured here: HepG2 viability without parasites.
A short description of assay [8]: EMT-state selective cytotoxicity in co-culture – imaging, PC-3E GFP, TEM4-18 mCherry, primary screen (AID 1345086;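 active = compounds killing one labelled cell type while sparing the other, by normalised counts and ratio limits, not self-fluorescent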;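 also: cells exposed to compound for 72 h before imaging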;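 as to red/green cell ratio (normalised): normalised mesenchymal count divided by normalised epithelial count so high means epithelial killing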). The note with it: PC-3E GFP / TEM4-18 mCherry co-culture, imaging cell counts, at 1 µM.
Assay [9] in a line: viability loss with induced miR-34 in A549 – imaging, A549 dox-inducible miR-34, nuclei and caspase counts, primary screen (AID 1347080;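 active = compounds whose cell count with miR-34 switched on is under 0.7 times the count with it off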). The note with it: A549 miR-34 inducible, Hoechst nuclei count, 48 h.
A short description of assay [10]: compounds altering circadian rhythm period length – cell-based, LOPAC library, luminescence reporter (AID 2774).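 Also: values are relative to mean of DMSO wells on each plate.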 The note with it: circadian reporter cells, at 7 µM, actives lie on both sides.
The subject of assay [11] is Hepatitis C virus NS3 helicase. Description: blockers of NS3h binding to ssDNA – biochemical, fluorescence polarization, LOPAC1280 library, primary screen (AID 687035; in the data active = inhibition above about 37%). The note with it: Purified HCV NS3 helicase, Cy5-dT15 ssDNA binding fluorescence polarization; stronger effect = higher value; concentration not given here.
Assay [12] is described as follows: compounds altering Cy5-DNA-NS3h complex signal – biochemical, LOPAC1280, artefact control for HCV NS3 helicase inhibitor project (AID 687037). The note with it: Cy5-DNA-NS3h complex fluorescence interference counterscreen.
The subject of assay [13] is Aerobactin synthetase IucA (Klebsiella pneumoniae). Description: inhibition of K. pneumoniae IucA enzyme – biochemical, Tocris library, absorbance (AID 1345561).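 Also: 100% = enzyme without compound and 0% = no enzyme.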 As to conditions: purified IucA enzyme assay, absorbance (OD) read-out; stronger effect = lower value;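 tested at 8 µM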.
The subject of assay [14] is Aerobactin synthetase IucA (Klebsiella pneumoniae, hypervirulent). The assay can be described thus: biochemical IucA inhibition screen of LOPAC library by absorbance (AID 1346212).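 Also: 100% = no compound wells and 0% = no enzyme wells.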 The note with it: IucA enzyme assay, absorbance (OD) readout; stronger effect = lower value;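 tested at 8 µM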.
Assay [15] can be described thus: blockers of cellular phospholipid synthesis – cell-based, LOPAC library, screen 4, primary screen (AID 1347384). As to conditions: animal cells, phospholipid biosynthesis inhibition screen; at 10 µM.
Assay [16] in a line: galactose survival enhancers in mitochondrial complex I cybrids – cell-based, galactose medium, ATP luminescence, primary screen (AID 1645843;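 active = z-score of at least 1.8 in each of two replicates, scored against plate mean and spread of sample wells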;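 also: positive z means more ATP and so rescue of galactose-driven cybrid death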). The note with it: complex I mutant cybrid cells, 72 h, stronger effect = higher value.
Assay [17] can be described thus: compounds altering viability of human ES cells (AID 493140).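 Also: cells exposed to compounds for four days before counting.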 As to conditions: human embryonic stem cell survival screen; stronger effect = higher value.
Assay [18] can be described thus: MELAS cybrid and Rieske KO viability enhancers – cell-based, MELAS cybrids, Rieske KO mouse fibroblasts, CellTiter-Glo, primary screen (AID 1508586;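 active = mean z-score across replicates of 1.96 or higher in either the MELAS or the Rieske mutant cell line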;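 also: z relative to plate mean and SD of compound and empty wells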). The note with it: low glucose.
Setting [19] is: measured here: relative caspase fold change +Dox/-Dox.
Where [20] appears, read: measured here: total cells with miR-34 induction, stronger effect = lower value.
Where [21] appears, read: measured here: total cells without miR-34 induction.
Setting [22] is: stronger effect = lower value, cell number ratio, induced over uninduced.

Each structure is given as a SMILES string. Where “and” joins values, the source holds several entries; their conditions need not be identical. Identical values can stand only once. For some of these results: Potency and affinity values are given separately. Calls of active or inactive are those of the source. Unless noted, no rule for the calls is given here.

For the compound `O=C1CN=C(c2ccccc2Cl)c2cc([N+](=O)[O-])ccc2N1`, the score in assay [1] was 0.89. Further, the rescue above control in assay [2] was -2.29. In addition, the cytochrome c release ratio in assay [3] came to 0.98. Moreover, the inhibition of aggregation in assay [4] is 52.4%. Moreover, the glutamate uptake change in [5] was -25.1%. Moreover, the aggregation suppression score in assay [6] is 0.77. Moreover, the parasite load remaining in assay [7] is 52.7% (inactive). This compound also returned a viability in [7] of 99.8%. The red/green cell ratio (normalised) in assay [8] (actives lie on both sides) was 1.15 (inactive). Also, the normalised cell number in assay [8] (measured here: epithelial PC-3E GFP cell survival) was determined as 0.93; in assay [8] (measured here: mesenchymal TEM4-18 mCherry cell survival), 1.07. Besides, the fold change was 0.845 (inactive) in assay [9] (stronger effect = lower value) and 3.3 in [9] (setting [19]). For the same compound, the results for the cell count in [9] (setting [20]) and in [9] (setting [21]) were 10900 and 12900, respectively.
With `C[C@@H](N)Cc1cnc[nH]1`, the period change in assay [10] was -0.03 h (inactive). Also, in [11], the inhibition was -1% (inactive). In addition, in assay [12], the fluorescence ratio (interference) is 1 (inactive). Moreover, the values for the remaining activity in assay [13] and in assay [14] were 120% (inactive) and 105% (inactive), respectively. For the same compound, the fold change in [9] (stronger effect = lower value) was 0.943 (inactive); in assay [9] (setting [22]) it was 1.02 (inactive); in [9] (setting [19]), 0.922 and 0.657. Further, the cell count is 9840 and 7980 in [9] (setting [20]); 10400 and 7800 in assay [9] (setting [21]). The call in [15] was inactive. For the same compound, the z-score in [16] is 0.195 (inactive) and -0.325 (inactive).
With `c1ccc(CCCN2CCN(CCOC(c3ccccc3)c3ccccc3)CC2)cc1`, the period change in assay [10] was -0.025 h (inactive). Also, the inhibition in assay [11] was 0% (inactive). For the same compound, the fluorescence ratio (interference) in assay [12] is 1 (inactive). Moreover, the remaining activity in assay [13] was 117% (inactive); in assay [14], 104% (inactive). The fold change was 1.21 (inactive) and 0.966 (inactive) in assay [9] (stronger effect = lower value); 1.16 and 0.645 in [9] (setting [19]). Also, the cell count in [9] (setting [20]) is 3120 and 2750; in [9] (setting [21]) it was 2580 and 2850. Moreover, in [15], the result was inactive. In addition, the z-score in assay [16] was -1.04 (inactive) and -1.21 (inactive).
`O=C(N[C@H]1CN2CCC1CC2)c1ccc(Cl)cc1`: the inhibition in assay [11] was -1% (inactive). Further, in [12], the fluorescence ratio (interference) is 1 (inactive). In addition, the remaining activity in assay [13] was 93.4% (inactive); in [14], 109% (inactive). The fold change is 1.07 (inactive) in assay [9] (stronger effect = lower value); 0.932 (inactive) in [9] (setting [22]); 1.52 and 1.27 in assay [9] (setting [19]). The cell count in assay [9] (setting [20]) is 10700 and 8830; in [9] (setting [21]) it was 10000 and 9480. The call in assay [15] was inactive. Also, the z-score in [16] is 0.385 (inactive) and 0.125 (inactive).
On to `CC(N)Cc1c[nH]c2ccc(O)cc12` (stereo unspecified), for which, in [10], the period change was -0.08 h (inactive). Also, in assay [11], the inhibition is -7% (inactive). In addition, the fluorescence ratio (interference) in [12] was 0.9 (inactive). The remaining activity in assay [13] was 105% (inactive); in assay [14], 122% (inactive). Besides, the fold change in assay [9] (stronger effect = lower value) was 1.02 (inactive) and 0.98 (inactive); in assay [9] (setting [19]) it was 1.63 and 0.84. Further, the cell count in assay [9] (setting [20]) was 11100 and 9190; in assay [9] (setting [21]) it was 10900 and 9370. Moreover, in assay [15], the result was inactive. Further, the z-score in assay [16] is 0.365 (inactive) and 0.08 (inactive).
For `C[C@]12N[C@H](Cc3ccccc31)c1ccccc12`, the period change in assay [10] is 0.055 h (inactive). For the same compound, the survival in assay [17] is 15.6 (inactive). In addition, the parasite load remaining in assay [7] was 44.8% (inactive) and 97.8% (inactive). In assay [7], the viability was 70.4% and 87.5%. In assay [11], the inhibition was -1% (inactive). In addition, the fluorescence ratio (interference) in [12] was 1 (inactive). For the same compound, the results for the remaining activity in assay [13] and in [14] were 117% (inactive) and 89.7% (inactive), respectively. Also, the fold change in [9] (stronger effect = lower value) was 1.14 (inactive) and 0.978 (inactive) and 0.959 (inactive); in assay [9] (setting [19]), 0.783 and 1.01 and 0.875. In addition, the cell count was 10200 and 8980 and 9270 in assay [9] (setting [20]); 8990 and 9190 and 9660 in [9] (setting [21]). Moreover, the compound was classed as inactive in assay [15]. In addition, the z-score in assay [18] (MELAS cybrid survival, CellTiter-Glo 48 h, stronger effect = higher value) is 0.143 (inactive); in [18] (Rieske KO mouse fibroblast survival, CellTiter-Glo 72 h), 0.47; in [16], -0.205 (inactive) and 0.805 (inactive).
